Our source for the Potency and outcome values is PubChem BioAssay (Tox21).

Values joined by “and” are separate entries in the source; they are usually repeats but may differ in a detail not shown here. Equal values may be shown once. Results filed as inconclusive are left out. A structure can be active in one record and inactive in another. Active and inactive are the calls of the source. Unless noted, calls follow the shape of the dose curve; as a rule, active = well fitted curve in the direction sought with a large enough effect in the repeat runs; inconclusive = weak or mixed curves; inactive = no such curve, though single readings can be large; an effect the other way counts as inactive or inconclusive.

The nature of experiment [1]: qHTS assay for small molecule agonists of the p53 signaling pathway (AID 651631; calls by dose curve; also: nearly all actives have a fitted effect of over 15% in size). The procedure, abridged: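 Agonist mode screen using a stably integrated beta-lactamase gene under p53 response elements in HCT-116 cells. Compound exposure lasts 16 h at 37 °C; fluorescence intensity is measured following 2 h FRET substrate loading.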
In general terms: qHTS replaces the single test concentration by a dilution series.

A short description of experiment [2]: qHTS assay for small molecule agonists of the p53 signaling pathway - cell viability (AID 651633; calls by dose curve;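 also: p53RE-bla HCT reporter cells with a stable beta-lactamase p53 reporter; series mostly up to about 83 µM; nearly all actives have a fitted effect of over 30% in size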). The procedure, abridged: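 p53RE-bla cells were treated with compound for 16 hours at 37 C. Cytotoxicity was then measured as CellTiter-Glo luminescence after 30 min at room temperature.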
Experiment [3] is described as follows: qHTS assay for small molecules that induce genotoxicity in human embryonic kidney cells expressing luciferase-tagged ATAD5 - cell viability (AID 651634; calls by dose curve; also: nearly all actives have a fitted effect of over 25% in size). The procedure, abridged:
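Here HEK293T cells with the ATAD5 luciferase reporter are incubated with test compounds for 15.5 hr, and cytotoxicity is then gauged by measuring protease activity in live cells using fluorescence.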

Experiment [4] is described as follows: qHTS assay for small molecule disruptors of the mitochondrial membrane potential - cell viability (AID 720634; calls by dose curve;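 also: human HepG2 liver cancer cells; series mostly up to about 83 µM; nearly all actives have a fitted effect of over 20% in size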). The procedure, abridged: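 Viability of HepG2 cells is scored from ATP content by luminescence; cells are exposed to compound for 1 hr at 37 C and 5% CO2, then dosed with m-MPI dye before the CellTiter-Glo reagent.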
Experiment [5] in a line: qHTS assay for small molecule disruptors of the mitochondrial membrane potential (AID 720635). The procedure, abridged: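 HepG2 cells exposed to compound 1 hr at 37C, then Mito-MPS dye 30 min. Ratio read of aggregate (540/590 nm) versus monomer (490/535 nm) fluorescence.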
A short description of experiment [6]: qHTS assay to test for compound auto fluorescence at 590 nm (red) in HepG2 cells (AID 720674). The procedure, abridged: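 Fluorescence at 590 nm emission following 540 nm excitation was recorded from HepG2 wells one hour after compound transfer, with DMSO-only wells as vehicle and Rose Bengal sodium equivalency as the scale.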
Experiment [7] is described as follows: qHTS assay to test for compound auto fluorescence at 535 nm (green) in HepG2 cells (AID 720675).
Experiment [8] in a line: qHTS assay to test for compound auto fluorescence at 460 nm (blue) in HEK293 cells (AID 720678). An outline of the steps:
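Triamterene serves as the blue fluorophore standard. Compound signal at 405/460 nm is read in HEK293 wells (2,000 cells, 10% dialyzed FBS) after overnight treatment at 37C.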

Experiment [9] is described as follows: qHTS assay to test for compound auto fluorescence at 590 nm (red) in HEK293 cells (AID 720679). The procedure, abridged: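 We plated HEK293 cells in 10% dialyzed FBS medium, let them adhere for 4-5 hr, then added 23 nL compound. Overnight at 37C and 5% CO2 preceded fluorescence measurement at 540/590nm.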
The nature of experiment [10]: qHTS assay to test for compound auto fluorescence at 460 nm (blue) in HEK293 cell free culture (AID 720681). An outline of the steps: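 Compounds were added to cell-free DMEM with 10% FBS and fluorescence read directly. The blue channel used 405 nm excitation and 460 nm emission, with triamterene as the reference fluorophore.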
Experiment [11] is described as follows: qHTS assay to test for compound auto fluorescence at 535 nm (green) in HEK293 cell free culture (AID 720682). The procedure, abridged: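 No cells present: wells hold DMEM supplemented with 10% FBS, into which compound or vehicle is pinned. Green emission is then recorded (485 nm excitation, 535 nm emission) and scaled to fluorescein.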
Experiment [12] can be described thus: qHTS assay to test for compound auto fluorescence at 590 nm (red) in HepG2 cell free culture (AID 720684). The procedure, abridged:
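Rose Bengal sodium served as the reference for red signal. Test compounds were dispensed into serum-containing MEM (10% FBS) without cells, and plates were read at 540/590 nm.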

The nature of experiment [13]: qHTS assay to test for compound auto fluorescence at 460 nm (blue) in HepG2 cell free culture (AID 720685). The procedure, abridged:
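Cell-free plates of MEM plus 10% FBS received 23 nL compound or DMSO vehicle; blue-channel (405/460 nm) intensity scored against triamterene as reference fluorophore.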

A short description of experiment [14]: qHTS assay to test for compound auto fluorescence at 460 nm (blue) in HepG2 cells (AID 720687). An outline of the steps: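 HepG2 cells in MEM with 10% FBS, attached overnight at 37 C, were exposed to compound or DMSO for 1 hr at 37 C, 5% CO2. Blue fluorescence was read at 405/460 nm, with triamterene as reference fluorophore.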
The target of experiment [15] is Glucocorticoid receptor (Homo sapiens) (UniProt P04150). The experiment in a line: qHTS assay to identify small molecule agonists of the glucocorticoid receptor (GR) signaling pathway (AID 720691; active = well fitted activation curve with a large enough effect in the signal ratio in the repeat runs, not every such curve was filed as active; the % refers to the signal ratio). An outline of the steps:
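Compounds in DMSO, alongside positive controls, were added to GR-bla HeLa reporter cells and incubated 18 h at 37 C; GRE-driven beta-lactamase was detected by fluorescence after 2 h with FRET substrate at room temperature.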

Experiment [16] shares this target. The experiment in a line: qHTS assay to identify small molecule antagonists of the glucocorticoid receptor (GR) signaling pathway (AID 720692; active = well fitted inhibition curve with a large enough effect in the signal ratio in the repeat runs, not every such curve was filed as active; the % refers to the signal ratio; also: potency is read from the fitted curve at half-maximal effect). The procedure, abridged:
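In a 1536-well cell format, compounds were added 4 h after seeding GR-bla HeLa cells, together with dexamethasone at 5 nM final; reporter activity was measured by FRET-substrate fluorescence following 18 h at 37 C.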

Experiment [17] is described as follows: qHTS assay to test for compound auto fluorescence at 590 nm (red) in HEK293 cell free culture (AID 720683). An outline of the steps:
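Cell-free wells of DMEM with 10% FBS received compound, and intrinsic fluorescence was read at excitation/emission 540/590 nm. Values expressed as equivalence to Rose Bengal sodium.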

The nature of experiment [18]: qHTS assay to test for compound auto fluorescence at 535 nm (green) in HepG2 cell free culture (AID 720686).
A short description of experiment [19]: qHTS assay to test for compound auto fluorescence at 535 nm (green) in HEK293 cells (AID 720680).

Chain of Glucocorticoid receptor (Homo sapiens) (P04150 whole entry, looked up): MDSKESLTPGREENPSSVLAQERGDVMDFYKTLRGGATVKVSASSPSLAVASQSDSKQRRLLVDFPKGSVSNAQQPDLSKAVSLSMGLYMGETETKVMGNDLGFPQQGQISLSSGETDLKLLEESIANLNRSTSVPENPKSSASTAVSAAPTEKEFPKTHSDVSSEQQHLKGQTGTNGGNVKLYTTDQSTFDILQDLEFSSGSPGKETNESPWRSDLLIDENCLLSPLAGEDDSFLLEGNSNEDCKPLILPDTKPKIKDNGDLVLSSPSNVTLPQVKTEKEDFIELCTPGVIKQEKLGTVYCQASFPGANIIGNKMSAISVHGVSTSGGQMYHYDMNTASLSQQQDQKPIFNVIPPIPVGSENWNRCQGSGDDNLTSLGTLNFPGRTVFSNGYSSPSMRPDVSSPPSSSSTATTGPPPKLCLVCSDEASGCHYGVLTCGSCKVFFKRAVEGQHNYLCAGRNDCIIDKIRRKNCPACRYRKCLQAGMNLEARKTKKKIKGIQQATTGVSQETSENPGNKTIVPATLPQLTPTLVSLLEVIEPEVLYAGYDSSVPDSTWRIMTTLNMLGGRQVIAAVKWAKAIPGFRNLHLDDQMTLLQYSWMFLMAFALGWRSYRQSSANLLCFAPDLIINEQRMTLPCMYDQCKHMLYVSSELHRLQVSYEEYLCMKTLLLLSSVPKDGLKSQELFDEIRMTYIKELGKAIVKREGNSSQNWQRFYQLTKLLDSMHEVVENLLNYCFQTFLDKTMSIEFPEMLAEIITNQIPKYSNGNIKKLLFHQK

`CCCC1CCC(=O)O1` (configuration not stated): the Potency entry in experiment [1], in experiment [2], in experiment [3], in [4], in experiment [5] and in [15] was “inactive” throughout. The Potency entry in experiment [16] was “inactive”. For the same compound, the call in [6], in experiment [7], in [8], in experiment [9], in [10] and in [11] was inactive. The compound was classed as inactive in [12], in [13] and in experiment [14].
Turning to `CC(C)Nc1nc(N)nc(Cl)n1`, the Potency entry in experiment [1], in experiment [2], in experiment [3], in experiment [4], in experiment [5] and in experiment [15] was “inactive” each time. The Potency entry in [16] was “inactive”. The compound was called inactive in [6], in [7], in experiment [8], in experiment [9], in experiment [11] and in [17]. The result in experiment [12], in experiment [13], in [18] and in experiment [14] was inactive.
For the compound `CC(C)C1=CC2=CC[C@@H]3[C@](C)(CCC[C@@]3(C)C(=O)O)[C@H]2CC1`, the Potency entry in [1], in experiment [2], in experiment [3], in [5] and in [15] was “inactive” throughout. The result in experiment [6], in experiment [8], in experiment [9], in experiment [19], in [10] and in experiment [11] was inactive. In addition, the outcome in [17], in experiment [12], in [13], in [18] and in experiment [14] was inactive. For the same compound, in experiment [16], the Potency result was “inactive and 54.9 µM (active)”.
For the compound `CCOC(=O)c1ccccc1O`, the Potency result in experiment [1], in [2], in experiment [3], in [5], in [15] and in [16] was “inactive” throughout. Besides, the compound was called inactive in [6], in experiment [8], in experiment [9], in [19], in [11] and in [17]. In addition, the outcome in experiment [12], in experiment [18] and in experiment [14] was inactive.
On to `CN1CCN(c2c(F)cc3c(=O)c(C(=O)O)cn(CCF)c3c2F)CC1`, for which the Potency entry in experiment [1], in [2], in experiment [5], in [15] and in experiment [16] was “inactive” each time. The compound was classed as inactive in experiment [6], in [7], in experiment [8], in [9], in [19] and in experiment [10]. In addition, the outcome in experiment [11], in experiment [17], in experiment [13], in experiment [18] and in experiment [14] was inactive.
`OCCN1CCN(CCO)CC1`: the Potency result in experiment [1], in experiment [2], in experiment [3], in [4] and in experiment [15] was “inactive” each time. In addition, the outcome in experiment [6], in experiment [8], in experiment [9], in experiment [19], in [10] and in experiment [11] was inactive. The compound was classed as inactive in experiment [17], in experiment [12], in experiment [13], in [18] and in experiment [14].
Consider `Cc1cc2nc(N)sc2cc1C`, for which the Potency result in experiment [1], in [2], in experiment [3], in experiment [4], in [15] and in experiment [16] was “inactive” throughout. Further, the compound was called inactive in experiment [6], in [7], in [8], in experiment [10], in [11] and in experiment [17]. The call in experiment [13] and in [18] was inactive.
Regarding `O=C(O)c1cccc(Cl)c1Cl`, the Potency entry in experiment [1], in experiment [2], in experiment [3], in experiment [15] and in experiment [16] was “inactive” throughout. For the same compound, the compound was classed as inactive in experiment [6], in experiment [7], in [8], in experiment [9], in experiment [19] and in experiment [10]. The result in experiment [11], in experiment [17], in experiment [12], in experiment [18] and in experiment [14] was inactive.
